Screening results deposited in PubChem by National Center for Advancing Translational Sciences (NCATS).
AMA1-RON2 inh: disrupts binding of P. falciparum AMA1 to RON2; Potency, µM (titrated, usually from 58.2 µM), for inactives: at the top dose activity change, negative = inhibition, actives largely listed as inhibitors; 0.2% of 360,000 active; AID 720542; AlphaScreen AMA1-biotinylated RON2 peptide binding;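 note: 0% = vehicle wells and -100% = peptide control; nearly all actives have a fitted effect of over 45% in size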
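AMA1 (3D7) with his tag at 25 nM final met compounds first, then biotinylated RON2 peptide at 25 nM; detection used donor plus acceptor beads, 10 µg/mL apiece, read by AlphaScreen after 30 min at room temperature.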
Pf growth 96h: P. falciparum growth inhibition at 96 hour, primary screen for plastid delayed-death inhibitors. P. falciparum luciferase reporter growth, 96 h. Potency, µM (titrated, usually from 28.7 µM), without a hit: at the top dose activity change, negative = inhibition, usual class: inhibitors. 6.9% of 320,000 active. AID 504834; note: % is set by controls: 0 for no effect and ±100 for the full control effect
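96 h incubation, 37 C, 5% CO2, of luciferase-reporter P. falciparum-infected RBCs (2% hematocrit, 0.05% parasitemia final) with test compounds; endpoint luminescence.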
SARS PLP yeast: SARS-CoV PLP inhibition in yeast | 0.19% of 330,000 active | Potency, µM (series often up to 32.9 µM), without a hit: at the top dose activity, positive = growth rescue, usual class: activators | S. cerevisiae expressing SARS-CoV PLpro, growth rescue; calls by dose curve; note: 0% is about no effect; nearly all actives have a fitted effect of over 55% in size
Pf growth 48h: inhibits P. falciparum growth in the first generation, 48 h. P. falciparum luciferase growth in erythrocytes, 48 h. Potency, µM (top dose mostly 28.7 µM), for inactives: at the highest dose activity change, negative = inhibition, actives largely listed as inhibitors. 5.9% of 310,000 active; note: % is set by controls: 0 for no effect and ±100 for the full control effect
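A one-generation exposure of luciferase-tagged malaria parasites in RPMI 1640/Albumax erythrocyte culture, 37 C and 5% CO2. Inhibition is inferred from decreased luminescence after adding detection reagent.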
The depositor's hits bear a star; ! = a repeat was not active; [ ] = dose if it differs, or a comment. An excerpt weighted towards active compounds, which were near 9.4% of everything screened. Unless noted, calls come from the whole dose curve; as a rule, active = well fitted curve in the direction sought with a large enough effect; inconclusive = small, poorly fitted or top-dose-only effect, or another doubt; inactive = no such curve, though single readings can be large; an effect the other way counts as inactive or inconclusive. Potency is the fitted concentration of half-maximal effect.

`COc1ccc(OC)c(CCNC(=O)c2ccc(CS(=O)Cc3cccc(Cl)c3)o2)c1` (stereo not given) gave AMA1-RON2 inh -1%, Pf growth 96h 4.1µM*, SARS PLP yeast -4% and Pf growth 48h inconclusive.
Screening COC(=O)CSc1nnc(CNC(=O)c2ccc(S(=O)(=O)N3CCCCC3)cc2)n1C returned AMA1-RON2 inh 1%, Pf growth 96h 1.5µM*, SARS PLP yeast 4% and Pf growth 48h 6%.
For O=C(OCc1ccc(Br)cc1)c1cccnc1 the results were AMA1-RON2 inh 23%, Pf growth 96h 17%, SARS PLP yeast -10% and Pf growth 48h 4%.
O=C1N(Cc2cccnc2)C[C@@H]2C[C@@H](c3cccc(C(F)(F)F)c3)N3CCC[C@@]123 was read as AMA1-RON2 inh 8%, Pf growth 96h 10µM*, SARS PLP yeast 1% and Pf growth 48h inconclusive.
Screening S=c1[nH]nc(CCSCc2ccccc2)n1-c1ccccc1 returned AMA1-RON2 inh 69%, Pf growth 96h 17%[5.75 µM], SARS PLP yeast 0% and Pf growth 48h -6%.
Screening Clc1cccc(N2CCNCC2)c1 returned AMA1-RON2 inh 3%, Pf growth 96h 13µM*!, SARS PLP yeast -2% and Pf growth 48h inconclusive.
For CC(C)Cc1ccc(CN2CCCC(NC(=O)c3cccc(-n4cnnc4)c3)C2)cc1 (stereo not given) the results were AMA1-RON2 inh -19%, Pf growth 96h -22%, SARS PLP yeast -1% and Pf growth 48h 13µM*.
`CCOCCCn1c(=NC(=O)c2cccnc2)c(C(=O)OCC)cc2c(=O)n3ccccc3nc21` gave AMA1-RON2 inh 11%, Pf growth 96h inconclusive, SARS PLP yeast -2% and Pf growth 48h inconclusive.
For COc1ccc(C(=O)NCc2nnc(SCC(=O)N3CCCCC3)o2)cc1OC the results were AMA1-RON2 inh 0%, Pf growth 96h 3.3µM* and SARS PLP yeast 6%.
For COCCCNC(=O)CCn1c(=O)c2ccccc2n(CC(=O)Nc2cc(Cl)ccc2C)c1=O the results were AMA1-RON2 inh 0%, Pf growth 96h 4%, SARS PLP yeast 2% and Pf growth 48h 0%.
`O=C(N/N=C/c1ccc(N2CCOCC2)s1)c1ccc(O)cc1` gave AMA1-RON2 inh 120%.
`Cc1ccc(S(=O)(=O)c2c(N)n(CCN3CCOCC3)c3nc4ccccc4nc23)cc1C` gave AMA1-RON2 inh -13%, Pf growth 96h 10%, SARS PLP yeast 8% and Pf growth 48h inconclusive.
`COc1ccc(/C=N\NC(=O)c2ccccc2F)cc1COc1ccc(F)cc1` gave AMA1-RON2 inh -2%, Pf growth 96h inconclusive, SARS PLP yeast -7% and Pf growth 48h 4%.
Screening Cc1ccc(-c2[nH]c3ccccc3c2SCCNC(=O)c2ccc(S(=O)(=O)N3CCOCC3)cc2)cc1 returned AMA1-RON2 inh -4%, Pf growth 96h 8.3µM*, SARS PLP yeast 14% and Pf growth 48h inconclusive.
Screening COc1ccc2oc(C(=O)OCC(=O)N3CCN(S(=O)(=O)c4ccccc4)CC3)c(C)c2c1 returned AMA1-RON2 inh -10%, Pf growth 96h -6%, SARS PLP yeast 1% and Pf growth 48h inconclusive.
For COc1cc(OC)cc(-c2c(-c3ccc(F)cc3)c3cc(-c4ccc5[nH]ccc5c4)ccc3n2C)c1 the results were AMA1-RON2 inh -13%, Pf growth 96h 1.7µM*, SARS PLP yeast 1% and Pf growth 48h 5.2µM*.
`COC(=O)C1=C(C)NC(C)=C(C(=O)OC)C1c1cc2cc(C)ccc2[nH]c1=O` gave AMA1-RON2 inh 4%, Pf growth 96h -16%, SARS PLP yeast 1% and Pf growth 48h 2%.
CCCCNc1c2c3c(cccc3n(C)c1=O)C(=O)c1ccccc1-2 was read as AMA1-RON2 inh 63%, Pf growth 96h inconclusive, SARS PLP yeast 1% and Pf growth 48h inconclusive.
Screening COc1ccc(C(=O)Nc2cc3c(cc2Cl)OCCCO3)cc1 returned AMA1-RON2 inh -1%, Pf growth 96h 199% and SARS PLP yeast -3%.
For CCCCCCCCC[n+]1cccc2c3ccccc3ccc21 the results were AMA1-RON2 inh 1%, Pf growth 96h 35%, SARS PLP yeast -39% and Pf growth 48h 0.17µM*.
`CC(Nc1nc(=S)nc(Nc2ccc(F)cc2)[nH]1)c1ccccc1` (stereo not given) gave AMA1-RON2 inh -7%, Pf growth 96h 10µM*, SARS PLP yeast 1% and Pf growth 48h 12µM*.
NC(=O)C1CCN(C(=O)c2ccc3nc(-c4ccccc4)c(-c4ccccc4)nc3c2)CC1 was read as AMA1-RON2 inh -5%, Pf growth 96h inconclusive, SARS PLP yeast 29% and Pf growth 48h 10µM*.
For CN(C)S(=O)(=O)c1ccc(S(=O)(=O)N(CC(=O)Nc2ccccc2)CC2CCCO2)cc1 (stereo not given) the results were AMA1-RON2 inh 6%, Pf growth 96h 12µM*, SARS PLP yeast 3% and Pf growth 48h -11%.
Screening COc1cc(NC(=O)C2CCCO2)c(OC)cc1Cl (stereo not given) returned AMA1-RON2 inh -6%, Pf growth 96h -21%, SARS PLP yeast -3% and Pf growth 48h 1%.
COc1ccc2cc3cc(C(=O)N4CCCC(C)C4)oc3nc2c1 (stereo not given) was read as AMA1-RON2 inh -11%, Pf growth 96h 12µM*, SARS PLP yeast -1% and Pf growth 48h 18%.
S=C1NC[C@H](c2ccccc2)N1CCCCC1CCCCC1 was read as AMA1-RON2 inh -1%, Pf growth 96h 6.6µM*, SARS PLP yeast 9% and Pf growth 48h 12µM*.
Screening Cc1onc(-c2ccccc2Cl)c1C(=O)N1CCN=C1SCc1cccnc1 returned AMA1-RON2 inh 13%, Pf growth 96h 2.1µM*, SARS PLP yeast -3% and Pf growth 48h 5%.
Screening CCN(CC)CCOc1ccc(/C(=C(/Cl)c2ccccc2)c2ccccc2)cc1 returned AMA1-RON2 inh -20%, Pf growth 96h 9.3µM*, SARS PLP yeast -8% and Pf growth 48h 9.3µM*!.
For Cc1ccc(/C=C/C(=O)O)cc1S(=O)(=O)NCc1cccnc1 the results were AMA1-RON2 inh 0%, Pf growth 96h 19%, SARS PLP yeast -5% and Pf growth 48h 7%.
For N#CCSc1nnc(COc2cccc3ccccc23)n1-c1cccc(Cl)c1 the results were AMA1-RON2 inh -4%, Pf growth 96h 312%, SARS PLP yeast -3% and Pf growth 48h inconclusive.
For CCSc1nnc(SCC(=O)c2c(N)n(C)c(=O)n(C)c2=O)s1 the results were AMA1-RON2 inh -1%, Pf growth 96h 4.1µM*, SARS PLP yeast -3% and Pf growth 48h inconclusive.
Cc1c(-c2nc(N)nc(Nc3ccccc3)n2)oc2ccccc12 was read as AMA1-RON2 inh -2%, Pf growth 96h inconclusive, SARS PLP yeast -18% and Pf growth 48h -47%.
For O=C(O)CC/C(=C\c1cc([N+](=O)[O-])ccc1Cl)c1nc2ccccc2s1 the results were AMA1-RON2 inh 1%, Pf growth 96h 3%, SARS PLP yeast -37% and Pf growth 48h -14%.
